Results published in PubChem BioAssay (NCI).
The panel holds about 83,000 compounds, 20% with a hit somewhere; the sample as a whole holds those more often.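 How to read the values: 0–100, growth inhibition (40 = 60% inhibited); 0, no net growth; -100 to 0, cell death (-40 = 40% of starting cells died; -100 = all dead).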 Values without a mark were called inactive. Calls of active or inactive are those of the source.

What follows are compounds tested on SN12C renal (assay: NCI-60 one-dose screen, 48 h (100 = growth as untreated, 0 = no growth, -100 = all killed)). Conditions: 10 µM unless noted.
Description: Growth inhibition of the SN12C human tumor cell line is measured as a screen for anti-cancer activity. Cells are grown in 96 well plates and exposed to the test compound for 48 hours. Compounds are tested at a single concentration, which is 10^-5 M for most compounds. The reported endpoint is percent growth (GI% or GIPRCNT), where numbers from 0 - 100% represent growth inhibition, and numbers from -100% - 0 represent cell death. For example, a value of 40 represents 60% growth inhibition. A value of 0 means no net growth occurred over the course of the experiment. A value of -40 indicates 40% of cells at the beginning of the experiment died by the end of the experiment. A value of -100 means all cells are dead at the end of the experiment.
NCI-60 Human Tumor Cell Lines Screen was performed using the standard one-dose NCI protocol, which is described in more detail at https://dtp.cancer.gov/discovery_development/nci-60/default.htm.
Compounds with GIPRCNT values below 10 were considered active. Activity score was based on GIPRCNT using the following formula: […]
Score is 0 for GIPRCNT values of 100 or above, 50 for GIPRCNT values of 0, and 100 for GIPRCNT values of -100.

Q: How did the growth turn out when `O=C1OC(/C=C/c2ccccc2)=NC/1=C/c1ccccc1[N+](=O)[O-]` was run?
A: 104%

Q: For `COc1cnc2c(c1)C(=O)c1c-2n(CCCN2CCNCC2)c(=O)c2cc(Cl)ccc12`, which growth is on record?
A: 16.5%

Q: `O=C1OCC2=C1C(c1ccccc1)c1cc3c(cc1N2CCO)CCC3` (stereo not given) was tested. Which growth did it give?
A: 23.2%

Q: `CCN(CC)c1ccc(/C=N/NC(=O)C[N+](C)(C)C)cc1` was tested. Which growth did it give?
A: 105%

Q: With `COc1ccccc1CNCCCN1C(=O)c2ccc3c4c(ccc(c24)C1=O)C(=O)N(CCCCNCCCN)C3=O` as the compound, how does the growth read?
A: -80.2% (active)

Q: Which growth does the source give for `CC(C)N(C(=S)SSC(=S)N(C(C)C)C(C)C)C(C)C` here?
A: 101%

Q: With `O=C(CC(=O)C(F)(F)C(F)(F)C(F)(F)F)c1cc2ccccc2o1` as the compound, how does the growth read?
A: 103%

Q: `CCCCCCCC/C=C/CCCCCCCC1=NC(C)(C)CN1c1ccccc1` was tested. Which growth did it give?
A: 95.5%

Q: How did the growth turn out when `N/C(=C\C(=O)n1nc(-c2ccccc2)cc1N)c1ccccc1` was run?
A: 62.1%

Q: With `Oc1ccc(-c2nc3ccccc3s2)cc1CN(Cc1ccccn1)Cc1ccccn1` as the compound, how does the growth read?
A: 20.3%

Q: `Brc1ccsc1Br` was tested. Which growth did it give?
A: 113%

Q: Which growth does the source give for `CC(=O)O[C@H]1CC[C@]2(C)[C@H]3CC=C4[C@@H]5CC(C)(C)CC[C@]5(C(=O)OCC(COC(=O)C(Cl)Cl)(COC(=O)C(Cl)Cl)NC(=O)C(Cl)Cl)CC[C@@]4(C)[C@]3(C)CC[C@H]2C1(C)C` here?
A: 71.8%

Q: Which growth does the source give for `CC1=CC(=O)OC1C/C=C(\C)CCC1[C@@]2(C)CCC[C@@](C)(C(=O)O)C2CC[C@@]1(C)O` (stereo not given in full) here?
A: 41%

Q: With `CCOC(=O)C(Cc1ccccc1)n1c(O)c(/C=N/c2ncc(Cc3ccc(Cl)cc3Cl)s2)sc1=S` (stereo not given) as the compound, how does the growth read?
A: 6.54% (active)

Q: Which growth does the source give for `CCN(CC)c1ccc(/C=N/NC(=O)c2ccc(S(C)(=O)=O)cc2)c(O)c1` here?
A: 31.2%

Q: With `CN1C2CCC1/C(=C\c1ccc(Cl)cc1)C(=O)/C2=C/c1ccc(Cl)cc1` as the compound, how does the growth read?
A: 63.2%

Q: `C=C(C)[C@@H]1CC[C@]2(C(=O)NS(=O)(=O)c3ccccc3)CC[C@]3(C)[C@H](CC[C@@H]4[C@@]5(C)CC[C@H](OC(=O)NS(=O)(=O)c6ccccc6)C(C)(C)[C@@H]5CC[C@]43C)[C@@H]12` was tested. Which growth did it give?
A: 13%

Q: How did the growth turn out when `C/C(=N\NC(=O)CSc1nc2ccccc2c(=O)n1CCc1ccc(S(N)(=O)=O)cc1)c1ccc(Br)cc1` was run?
A: 92.2%

Q: How did the growth turn out when `COc1cc(C2CC(c3ccc(Cl)cc3)=NN2C=O)ccc1Oc1ccnc2cc(Cl)ccc12` (stereo not given) was run?
A: 77.3%

Q: How did the growth turn out when `O=c1c2cc(Cl)ccc2oc2ccc(OCCCCCN3CCCCCC3)cc12` was run?
A: 80.9%

Q: How did the growth turn out when `CC(C)(C)c1ccc(C(=O)Nc2sc3cc(O)ccc3c2C(N)=O)cc1` was run?
A: 78%

Q: For `CCc1c(C)c2ccc(O)c(-c3cc(-c4ccccc4)c(C#N)c(=O)[nH]3)c2oc1=O`, which growth is on record?
A: 105%

Q: For `COc1ccc(CC2c3cc(OC)c(OC)cc3CC[N+]2(C)CCC(=O)OCCCCCOC(=O)CC[N+]2(C)CCc3cc(OC)c(OC)cc3C2Cc2ccc(OC)c(OC)c2)cc1OC` (stereo not given), which growth is on record?
A: 81.2%

Q: `CCNCCCn1c2c(c3ccc(Cl)cc3c1=O)C(=O)c1cc(OC)cnc1-2` was tested. Which growth did it give?
A: 27.6%

Q: How did the growth turn out when `Cc1cc(O)ccc1Sc1ccccc1[N+](=O)[O-]` was run?
A: 92.3%

Q: `COc1cc(C2CC(c3ccc(C)cc3)=NN2C=O)ccc1Oc1nc2c(c(=O)n(C)c(=O)n2C)n1C` (stereo not given) was tested. Which growth did it give?
A: 52.4%

Q: Which growth does the source give for `O=C(Nc1ccncc1)C(=O)c1cn(S(=O)(=O)c2cccc(Cl)c2F)c2ccccc12` here?
A: 82.9%

Q: `O=C(CSc1nnc(Cc2ccccc2Nc2c(Cl)cccc2Cl)n1-c1ccccc1)N1N=C(c2ccc3ccccc3c2)CC1c1ccc(Cl)cc1` (stereo not given) was tested. Which growth did it give?
A: 96.6%

Q: With `c1cn2cc(-c3ccc4ncn(C5CCCCC5)c4c3)nc(-c3ccc4c(c3)ncn4C3CCCCC3)c2n1` as the compound, how does the growth read?
A: -54.6% (active)

Q: For `CC(=O)Oc1c(Cl)c(Cl)c(Cl)c(Cl)c1Cl`, which growth is on record?
A: 94.1%

Q: For `O=C(c1ccccc1)C(CCc1ccccn1)CCc1ccccn1`, which growth is on record?
A: 95.7%

Q: How did the growth turn out when `CCCCCCCCCCCCCCCCCC(=O)OCCCCCCCCCCCCC` was run?
A: 111%

Q: Which growth does the source give for `CCN(CC)CC(=O)Nc1c(C)cc(C(=O)NN)cc1C` here?
A: 98.3%

Q: Which growth does the source give for `CC(=O)Nc1c(Br)cc2c(c1Br)Cc1cc(Br)ccc1-2` here?
A: 83.1%

Q: With `CCC1=CC2CN(C1)Cc1c([nH]c3ccccc13)[C@@](C(=O)OC)(c1cc3c(cc1OC)N(C)[C@H]1[C@@](O)(C(=O)OC)[C@H](OC(C)=O)[C@]4(CC)C=CCN5CC[C@]31[C@@H]54)C2` (stereo not given in full) as the compound, how does the growth read?
A: 36.9%

Q: Which growth does the source give for `COC(=O)c1ccc2c(c1)nc(-c1ccc(Cl)cc1)n2-c1cc(C(C)(C)C)[nH]n1` here?
A: 79.1%

Q: With `NS(=O)(=O)c1ccc(CCn2c(SCC(=O)N/N=C/c3cc4ccccc4[nH]3)nc3ccccc3c2=O)cc1` as the compound, how does the growth read?
A: 73.4%

Q: How did the growth turn out when `CC(C)C/C=C/C=C/C(=O)N[C@@H](CC(N)=O)C(=O)N[C@@H]1C(=O)N[C@H](c2ccc(O)cc2)C(=O)N[C@H](CCCN)C(=O)N[C@H]([C@@H](C)O)C(=O)N[C@H](c2ccc(O)cc2)C(=O)N[C@H](c2ccc(O)cc2)C(=O)N[C@H]([C@H](C)O)C(=O)N[C@H](Cc2ccccc2)C(=O)N[C@H](CCCN)C(=O)N[C@H](c2ccc(O[C@H]3O[C@@H](CO)[C@@H](O)[C@@H](O)[C@H]3O[C@@H]3O[C@H](CO)[C@H](O)[C@H](O)[C@@H]3O)cc2)C(=O)N[C@H]([C@H](C)O)C(=O)N[C@H](c2ccc(O)cc2)C(=O)NCC(=O)N[C@H](CC(C)C)C(=O)N[C@H](C)C(=O)N[C@H](c2ccc(O)c(Cl)c2)C(=O)O[C@@H]1C(N)=O` was run?
A: 94.5%

Q: How did the growth turn out when `Cc1ccc(NC(=O)c2cc(NCc3cc(O)ccc3O)ccc2O)cc1` was run?
A: 86.1%

Q: With `CCCC(CCC)(C(N)=O)C(=O)O` as the compound, how does the growth read?
A: 102%
